LDHA block: qHTS assay for inhibitors of human lactate dehydrogenase | L-lactate dehydrogenase A chain (Homo sapiens), P00338 | purified LDHA, NADH/diaphorase-resazurin fluorescence; stronger effect = lower value | activity change, % (values are at about 110 or 230 µM) | 480,000 tested, 0.15% active; in the data active = activity change below about -30%; inconclusive = mostly about -25% to -30%
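Enzyme activity of human lactate dehydrogenase 5 (2 nM; 0.06 mM NADH, 0.2 mM pyruvate, 5 min, RT) is measured via a resazurin/diaphorase fluorescence readout of residual NADH.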
Nrf2 inh: Nrf2 qHTS screen for inhibitors; A549 ARE-Fluc reporter, luciferase luminescence, 18-24 h; Potency, µM (top dose mostly 46 µM), usual class: inhibitors; 360,000 tested, 2.1% active; AID 504444, 2011; note: nearly all actives have a fitted effect of over 60% in size
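Cells were seeded and rested 2 h, then exposed to compounds for 18-24 h. CellTiter-Fluor was read first as a viability measure. BugLite was added 15 min before the final luminescent read of ARE-luciferase activity in A549 cells.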
IDH1 R132H inh: qHTS for Inhibitors of mutant isocitrate dehydrogenase 1 (IDH1): qHTS. Potency, µM (highest dose often 76.6 µM), actives largely listed as inhibitors. 390,000 tested, 0.093% active. IDH1-R132H enzyme, NADPH consumption, diaphorase/resazurin fluorescence; note: nearly all actives have a fitted effect of over 65% in size
Target sequence (O75874 whole entry R132H, stated change not applied): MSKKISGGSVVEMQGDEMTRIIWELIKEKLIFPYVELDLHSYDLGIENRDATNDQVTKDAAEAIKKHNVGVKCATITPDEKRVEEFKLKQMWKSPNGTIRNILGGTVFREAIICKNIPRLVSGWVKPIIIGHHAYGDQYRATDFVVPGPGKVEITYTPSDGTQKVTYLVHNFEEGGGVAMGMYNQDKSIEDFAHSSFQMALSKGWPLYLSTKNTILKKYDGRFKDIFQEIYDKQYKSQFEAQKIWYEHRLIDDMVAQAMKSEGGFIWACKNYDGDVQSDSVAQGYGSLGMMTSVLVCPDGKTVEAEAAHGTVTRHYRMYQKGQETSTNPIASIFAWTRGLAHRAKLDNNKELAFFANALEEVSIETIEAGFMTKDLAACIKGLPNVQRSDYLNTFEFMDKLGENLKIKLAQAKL
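IDH1-R132H (0.5 ug/mL dispensed) in pH 7.5 Tris buffer was preincubated 30 min with compound, then given a substrate mix of 0.016 mM NADPH and 2 mM alpha-KG for 80 min at room temperature; remaining NADPH was read by diaphorase/resazurin fluorescence.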
Nrf2 ARE act: qHTS of Nrf2 Activators; AREc32 ARE-luciferase reporter (MCF7-derived line), luminescence, 24 h; Potency, µM (top dose mostly 46.1 µM), usual class: activators; 410,000 tested, 0.31% active; AID 624171, 2012; note: nearly all actives have a fitted effect of over 65% in size
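Cells of the AREc32 ARE-luciferase line are plated in OPTI-MEM containing 5% FBS and left overnight at 37 deg C. Compounds are pinned in, incubation continues 24 hr, and firefly luciferase signal is then measured.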
12-LOX inh: Primary qHTS assay for inhibitors of human arachidonate 12S-lipoxygenase (ALOX12): Round 2. Polyunsaturated fatty acid lipoxygenase ALOX12 (Homo sapiens), P18054. purified 12hLO, xylenol orange hydroperoxide absorbance. Potency, µM (top dose mostly 108 µM), hits mostly inhibitors. 580,000 tested, 1.1% active. AID 1671190, 2021
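Purified human 12hLO (150 nM final) in 25 mM Hepes, 0.01% Triton X-100, pH 7.0 was preincubated 15 min at room temperature with compound. Then 40 uM arachidonic acid was added, 30 min. Hydroperoxide was read by Fe-XO absorbance ratio 573/405 nm.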
A549 tox: Nrf2 qHTS screen for inhibitors: counterscreen for cytotoxicity; A549 ARE-Fluc cells, CellTiter-Fluor viability, 18-24 h; Potency, µM (highest dose often 46 µM), actives largely listed as inhibitors; 390,000 tested, 0.16% active; AID 504648, 2011
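A549 ARE_Fluc cells in 5% FBS OPTI-MEM were exposed to compounds in concentration-response for 18-24 h at 37 deg C. Viability was read by CellTiter-Fluor fluorescence (Ex 405/Em 525) after 30 min, before the luciferase read.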
A number is an active result; . = inactive; ? = inconclusive; / = no result given; ! = not confirmed by another sample. In the library only some 2.7% were active in any assay of this set; here they are far more common. Unless noted, calls come from the whole dose curve; as a rule, active = well fitted curve in the direction sought with a large enough effect; inconclusive = small, poorly fitted or top-dose-only effect, or another doubt; inactive = no such curve, though single readings can be large; an effect the other way counts as inactive or inconclusive.

SMILES	LDHA block	Nrf2 inh	IDH1 R132H inh	Nrf2 ARE act	12-LOX inh	A549 tox
NC(=NCCc1c[nH]c2ccccc12)NS(=O)(=O)c1ccc(F)cc1	.	.	.	.	.	.
O=C(Nc1ccc(C23CC4CC(CC(C4)C2)C3)cc1)c1ccc2ncsc2c1	.	/	/	/	.	/
CC1CCN(S(=O)(=O)c2ccc(NC(=O)CN3CCN(C)CC3)cc2)CC1	-40.9	.	.	.	?	.
CCOc1ccc(NC(=S)Nc2ccc(OC)cc2)cc1	.	.	.	.	?	.
CC(C)c1ccc(CN2C(=O)NC3(CCCCCC3)C2=O)cc1	.	?	.	.	.	.
CC(/C=C/c1ccc(N(C)C)cc1)=N/N=C1/NC(=O)CC(C(=O)Nc2ccc(Cl)cc2)S1 (stereo not drawn)	.	?	.	.	?	18µM
O=C(Nc1ccc(F)cc1)c1nn(-c2ccccc2)c(=O)cc1Cl	.	18µM	.	.	.	?
COC(=O)COc1ccc2c3c(c(=O)oc2c1)CCC3	.	/	/	/	?	/
N#Cc1ccccc1CSc1nccc(C(F)(F)F)n1	.	/	/	/	.	/
CNC(=O)COc1ccc(Cl)c2cccnc12	.	.	.	.	.	.
CCc1c(C)sc(NC(=O)c2cccc(OC)c2)c1C#N	.	/	/	/	?	/
CC(=O)N1CCc2cc(S(=O)(=O)CCC(=O)N3CCN(c4cc(C)ccc4C)CC3)ccc21	.	15µM	.	.	.	.
CONC(=O)COc1ccc(Nc2ccccc2)cc1	.	/	/	/	.	/
CC(C)(C)c1ccc(-c2cc(C[C@H]3CNCC[C@H]3CC(=O)NCc3cccs3)no2)cc1	/	/	/	/	40µM	/
CCC(CC)NC(=O)Cc1nn(C)c(=O)c2ccccc12	.	/	/	/	.	/
NS(=O)(=O)c1ccc(N2N=C(c3ccccc3)CC2c2ccccc2Cl)cc1 (stereo not drawn)	.	21µM	.	.	.	?
Cc1ccc(/C=C2\SC(=S)N(Cc3ccccc3)C2=O)o1	.	.	.	.	45µM	.
Cc1ccc(CC(=O)Nc2ccncc2)cc1	.	?	.	.	.	.
O=C(NN1C(=O)C2C(c3ccccc3)C=CC(c3ccccc3)C2C1=O)c1cccc(Br)c1 (stereo not drawn)	.	.	.	11µM	.	.
O=S(=O)(NCC1(c2ccccc2)CCC1)c1ccc(F)c(F)c1	.	/	/	/	?	/
Cc1cc(OC(=O)c2ccc(Cl)cc2Cl)c([N+](=O)[O-])c(=O)[nH]1	.	.	.	.	?	.
Cc1ccc(/C=C2\SC(=S)N(CCCC(=O)NC3CCCC3)C2=O)cc1	.	10µM	.	.	.	.
O=C(NC(=S)Nc1ccccc1Br)c1ccc2c(c1)OCO2	.	.	.	.	?	.
CC(=O)N1CCN(c2nc(-c3ccco3)c3c(c2C#N)CC(C)(C)SC3)CC1	.	.	.	.	35µM!	.
O=c1cc(C(F)(F)F)[nH]c2ccc(OC(F)(F)F)cc12	.	?	.	.	.	?
SMILES	LDHA block	Nrf2 inh	IDH1 R132H inh	Nrf2 ARE act	12-LOX inh	A549 tox
CCOC(=O)c1ccccc1NC(=O)Nc1nnc(N(C)C2CCCCC2)s1	.	/	/	/	.	/
Cc1nn2c(=O)cc(CSCC(=O)Nc3cccc4ccccc34)nc2s1	.	/	/	/	.	/
Cc1cc(NC(=O)C2CC2)sc1C(=O)NC(C)c1ccccc1 (stereo not drawn)	.	/	/	/	.	/
Cc1cccc(C(=O)NNC(=O)c2cccc(C)c2)c1	.	.	.	.	.	.
CC(C)c1ccc(CN2C(=O)C(n3ccc4ccccc43)c3cc(Cl)ccc32)cc1 (stereo not drawn)	/	/	/	/	10µM	/
CCn1nc(C(=O)Nc2ccc(OCC(C)C)c(Cl)c2)c2ccccc2c1=O	.	/	/	/	.	/
CCCCC1CCC(C(=O)OC(C)C(=O)Nc2ccc(NC(C)=O)cc2)CC1 (stereo not drawn)	.	.	.	.	40µM	.
N#Cc1ccc(-c2ccc(OCC(=O)Nc3cccnc3)cc2)cc1	.	7.3µM	.	.	.	.
